Experimental data taken from PubChem BioAssay (EPA / NIEHS).
Where “and” joins values, the source holds several entries; their conditions need not be identical. Equal entries are not always repeated. More than one record can exist for a structure, and the calls need not agree. Calls of active or inactive are those of the source. How the source made its calls: active means hit-call score of the fitted dose curve at least 0.9, where 1 is the maximum; inactive means score below 0.9.

Each molecule was assayed on Thrombomodulin, THBD (gene 7056) (assay: BSK_LPS_Thrombomodulin: BioMAP Diversity Plus: LPS Assay for Thrombomodulin Biomarker Activity (AID 2284296)). Conditions: primary human HUVEC with PBMC.
Method: BSK_LPS is a cell-based, multiplexed-readout assay that uses umbilical vein endothelium and peripheral blood mononuclear cells, a human vascular primary cell co-culture, with measurements taken at 24 hours after chemical dosing in a 96-well plate.BSK_LPS_Thrombomodulin is an assay component measured in the BSK_LPS assay. It measures Thrombomodulin antibody related to regulation of gene expression using ELISA technology.Data from the assay component BSK_LPS_Thrombodulin was analyzed at the endpoint, BSK_LPS_Thrombomodulin, in the positive analysis fitting direction relative to DMSO as the negative control and baseline of activity. Using a type of binding reporter, gain or loss-of-signal activity can be used to understand protein changes. To generalize the intended target to other relatable targets, this assay endpoint is annotated to the 'gpcr' intended target family, where the subfamily is 'rhodopsin-like receptor'.
The levels of cell surface (or secreted, indicated by the prefix "s") biomarker endpoints were measured by ELISA. Overt cytotoxicity to cells in confluent adherent cultures (all systems other than the BT system) was assessed by measuring total protein levels using sulforhodamine B (SRB) staining in parallel cultures at the time of biomarker measurements, indicated as SRB endpoints. For proliferation assays for adherent cell types, individual cell types are cultured at sub-confluence and relative cell numbers quantified by SRB staining at time points optimized for each system (48 h: 3C and CASM3C systems; 72 h: BT and HDF3CGF systems; 96 h: SAg system). SRB was performed by staining cells with 0.1% SRB after fixation with 10% TCA and reading wells at 560 nm.Viability and proliferation of PBMC (T cells) was quantified by Alamar Blue reduction for the SAg and BT systems. For PBMC viability (referred to as PBMC Cytotoxicity within the assay endpoint names), cells were plated (75,000/well in a 96-well plate) and then chemical samples added for 1 h before addition of activators, SEB and TSST-1 (20 ng/mL final concentration each). Cells were incubated for 90 h. Then, Alamar Blue (20 uL/well) (Invitrogen, Cat DAL1100) was added for 6 h, and the plates were read with a fluorescence microplate reader at 546/580 nm (excitation/emission). For PBMC proliferation, cells were plated and activated as above but incubated for only 16 h prior to addition of Alamar Blue. Plates were read after 6 h.

Compound	outcome	AC50
FC(F)(F)C(F)(F)C(F)(F)C(F)(F)C(F)(F)C(F)(F)C(F)(F)I	inactive	–
OCC(F)(F)C(F)(F)C(F)(F)F	inactive	–
FC(F)(F)C(F)(F)C(F)(F)C(F)(F)C(F)(F)C(F)(F)C(F)(F)C(F)(F)F	inactive	–
O=S(=O)(OCC(F)F)C(F)(F)F	inactive	–
O=C(O)C(F)(OC(F)(F)C(F)(OC(F)(F)C(F)(F)C(F)(F)F)C(F)(F)F)C(F)(F)F (stereo unspecified)	inactive	–
O=C(O)C(F)(F)C(F)(F)F	inactive	–
CCCCCCOC(=O)c1ccccc1O	inactive	–
O=C(O)C(F)(F)C(F)(F)C(F)(F)C(F)(F)C(F)(F)C(F)(F)C(F)(F)C(F)(F)Cl	–	30 µM (active) and 27.2 µM (active)
O=S(=O)(OCCOC(F)(F)F)C(F)(F)F	inactive	–
FC(F)(F)C(F)(F)C(F)(F)C(F)(F)C(F)(F)C(F)(F)CC1CO1 (stereo unspecified)	inactive	–
FC(F)(F)C(F)(F)C(F)(F)N(C(F)(F)C(F)(F)C(F)(F)F)C(F)(F)C(F)(F)C(F)(F)F	inactive	–
FC(F)(I)C(F)(F)C(F)(F)C(F)(F)I	inactive	45.8 µM (active)
O=C(O)C(F)(F)C(F)(F)C(F)(F)C(F)(F)F	inactive	–
O=C(CC(=O)C(F)(F)C(F)(F)F)C(F)(F)F	inactive	–
OCC(F)(F)C(F)(F)C(F)(F)C(F)F	inactive	–
FC(F)(F)C(F)(F)C(F)(F)CI	inactive	1.34 µM (active)
CCO[Si](CCC(F)(F)C(F)(F)C(F)(F)C(F)(F)C(F)(F)C(F)(F)F)(OCC)OCC	inactive	–
O=C(O)C(F)(F)C(F)(F)OC(F)(F)F	inactive	–

Compound	outcome	AC50
FC(F)(F)C(F)(F)C(F)(F)C(F)(F)C(F)(F)CCI	inactive	–
O=C(O)C=C(C(F)(F)F)C(F)(F)F	inactive	1.97 µM (active)
O=C(O)C(F)(F)C(F)(F)C(F)(F)C(F)(F)C(F)(F)C(F)(F)C(F)(F)C(F)(F)C(F)(F)C(F)F	–	55 µM (active) and 12.4 µM (active)
CC(C)(C)C(=O)CC(=O)C(F)(F)C(F)(F)C(F)(F)F	inactive	–
FC(F)(Br)C(F)(F)C(F)(F)C(F)(F)C(F)(F)C(F)(F)Br	inactive	–
O=C(O)C(F)(F)C(F)(F)C(F)(F)C(F)(F)C(F)(F)C(F)(F)C(F)(F)C(F)(F)C(F)(F)C(F)(F)C(F)(F)C(F)(F)C(F)(F)F	inactive	–
C=CC(F)(F)C(F)(F)C(F)(F)C(F)(F)C(F)(F)C(F)(F)C(F)(F)C(F)(F)C=C	inactive	–
FC(F)(F)C(F)(F)C(F)(F)C(F)(F)C(F)(F)C(F)(F)CCS	inactive	–
OCCCC(F)(F)C(F)(F)C(F)(F)C(F)(F)C(F)(F)C(F)(F)C(F)(F)F	–	49.4 µM (active) and 45.6 µM (active)
FC(F)(F)C(F)(F)C(F)(F)C(F)(F)C(F)(F)C(F)(F)C(F)(F)C(F)(F)CCS	inactive	–
O=C(O)C(F)(F)C(F)(F)C(F)F	inactive	–
OCC(F)(F)C(F)(F)C(F)(F)C(F)(F)C(F)(F)C(F)F	inactive	–
N=C(N)C(F)(F)C(F)(F)C(F)(F)C(F)(F)C(F)(F)C(F)(F)C(F)(F)F	inactive	48.7 µM (active)
COC(=O)CCC(F)(F)C(F)(F)C(F)(F)C(F)(F)F	inactive	–
FC(F)(F)C(F)(F)C(F)(F)C(F)(F)CCI	inactive	–
C=C(C)C(=O)OCC(F)(F)C(F)(F)C(F)(F)C(F)(F)C(F)(F)C(F)(F)C(F)(F)F	inactive	–
Cc1ccc(S(=O)(=O)OCC(F)(F)C(F)(F)C(F)(F)C(F)(F)C(F)(F)C(F)F)cc1	inactive	–
FC(F)(F)C(F)(F)CNCC(F)(F)C(F)(F)F	inactive	0.227 µM (active)
